Source: PubChem BioAssay
The source made the active and inactive calls.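 How the source made its calls, unless noted: active means compounds that lower viability of the colon cancer cells in the luminescence readout, with no numeric limit stated; inactive means the rest.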

assay: CellTiter-Glo luminescent readout of SW480 viability loss, NPC library primary (AID 1117343); details: CellTiter-Glo luminescence; at 20 µM (top of the series)

Compound | viability decrease (inhibition)
CC[C@@]1(O)C(=O)OCc2c1cc1n(c2=O)Cc2c-1nc1ccccc1c2/C=N/OC(C)(C)C | 64.5% (active)
CC1(C)O[C@@H]2C[C@H]3[C@@H]4CCC5=CC(=O)C=C[C@]5(C)[C@@H]4[C@@H](O)C[C@]3(C)[C@]2(C(=O)CO)O1 | -17.7% (inactive)
Cc1ccc(S(=O)(=O)NC(=O)NC2CCCCC2)cc1 | 17.6% (inactive)
CCCCCC1Nc2cc(C(F)(F)F)c(S(N)(=O)=O)cc2S(=O)(=O)N1 (stereo not drawn) | 0.7% (inactive)
CC(C)(C)NCC(O)COc1ccccc1OCC1CCCO1 (stereo not drawn) | 30% (inactive)
NC(=O)NC1N=C([O][Al])NC1=O (stereo not drawn) | 19.8% (inactive)
CC(C)CCOC(=O)c1ccc(N(C)C)cc1 | -6.9% (inactive)
Nc1nc(=O)n([C@@H]2O[C@H](CO)[C@@H](O)[C@@H]2F)cc1I | 32.2% (inactive)
CCOC(=O)c1cccnc1 | 58.1% (active)
CCN(CC)CCOC(=O)C1(c2ccccc2)CCCC1 | -1.9% (inactive)
NS(=O)(=O)c1ccc(NC(=O)CCC(=O)O)cc1 | -26.6% (inactive)
CCCCCCCC(=O)OCC(O)CO (stereo not drawn) | 16.9% (inactive)
Cc1nc(-c2ccc(Cl)cc2)oc1COC(C)(C)C(=O)O | 14.8% (inactive)
CN(CC1(C)CCCO1)S(=O)(=O)c1ccc(Cl)c(S(N)(=O)=O)c1 (stereo not drawn) | -9.7% (inactive)
CCC(=O)Oc1ccc2c(c1)CC[C@@H]1[C@H]2CC[C@]2(C)[C@@H](OC(=O)CC)CC[C@@H]12 | 49.6% (inactive)
Nc1ccc([N+](=O)[O-])c(C(F)(F)F)c1 | -16.7% (inactive)
CN1N=C(C(N)=O)CCC1=O | -11.3% (inactive)
CC(C)(C)C(=O)OCOC(=O)C1N2C(=O)CC2S(=O)(=O)C1(C)C (stereo not drawn) | -22.3% (inactive)
CCCCCCCCCCCCCCCC(=O)OC(C)C | -0.2% (inactive)
CCCCN(CCN(CCCC)C(=O)N1CCOCC1)C(=O)N1CCOCC1 | 2.8% (inactive)

Compound | viability decrease (inhibition)
CCc1cccc2c(CCO)c[nH]c12 | -18% (inactive)
CCc1cc(S(=O)(=O)O)c2cc(C(C)C)cccc1-2 | -19% (inactive)
O=C(O)[C@@H]1CSCN1 | 38.4% (inactive)
CCN1CCN(C(=O)N[C@@H](C(=O)N[C@@H]2C(=O)N3[C@@H]2SC(C)(C)[C@H]3C(=O)O)c2ccccc2)C(=O)C1=O | 8.3% (inactive)
O=C(O)c1ccccc1-c1ccc(C(F)(F)F)cc1 | 31.1% (inactive)
CCCc1ncc(C(=O)O)s1 | 2.1% (inactive)
O=c1[nH]c2ccccc2c(=O)n1CCCl | 50.6% (active)
CCCCCCCCCCCCCCCCCC(=O)[O][Al] | -3.6% (inactive)
CCN[C@@H]1C[C@H](N)[C@@H](OC2OC(CN)=CCC2N)[C@H](O)[C@H]1O[C@H]1OC[C@](C)(O)[C@H](NC)[C@H]1O (stereo partly drawn) | -1.7% (inactive)
CCCCCCCC/C=C/C(=O)O | 85.3% (active)
CC[C@@]1(c2ccccc2)NC(=O)N(C)C1=O | 11.6% (inactive)
Nc1ncnc2c1ncn2Cc1c(F)cccc1Cl | -2.4% (inactive)
CC(C)(C)NCC(O)COc1ccc(NC(=O)NC2CCCCC2)cc1 (stereo not drawn) | -5.6% (inactive)
OC[C@H]1O[C@@H](n2cnc3c(=S)nc[nH]c32)[C@H](O)[C@@H]1O | 78.1% (active)
OCCCc1ccccc1 | -15.8% (active)
O=C(O)c1c(O)c(-c2ccccc2)nc2ccccc12 | 107% (active)
Cc1onc(-c2c(Cl)cccc2Cl)c1C(=O)Cl | 17% (inactive)
NC(=S)N=Nc1ccc(NN=C(N)N)cc1 | 25% (inactive)
CC(=O)O[C@@H]1CC2C3CCc4cc(OC(=O)c5ccccc5)ccc4C3CCC2(C)[C@H]1OC(C)=O (stereo partly drawn) | 47% (inactive)

assay: decreased DLD-1 cellular survival, CellTiter-Glo luminescent readout, NPC compound collection, primary HTS (AID 1117346;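 active means compounds that lower survival of DLD-1 colon cancer cells in the luminescence readout, no cutoff given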); details: DLD-1 viability, CellTiter-Glo luminescence; at 20 µM (top of the series)

Compound | viability decrease (inhibition)
CC[C@@]1(O)C(=O)OCc2c1cc1n(c2=O)Cc2c-1nc1ccccc1c2/C=N/OC(C)(C)C | 76.5% (active)
CC1(C)O[C@@H]2C[C@H]3[C@@H]4CCC5=CC(=O)C=C[C@]5(C)[C@@H]4[C@@H](O)C[C@]3(C)[C@]2(C(=O)CO)O1 | -7.4% (inactive)
Cc1ccc(S(=O)(=O)NC(=O)NC2CCCCC2)cc1 | -1.8% (inactive)
CCCCCC1Nc2cc(C(F)(F)F)c(S(N)(=O)=O)cc2S(=O)(=O)N1 (stereo not drawn) | 31.7% (inactive)
CC(C)(C)NCC(O)COc1ccccc1OCC1CCCO1 (stereo not drawn) | -6.9% (inactive)
NC(=O)NC1N=C([O][Al])NC1=O (stereo not drawn) | -4.5% (inactive)
CC(C)CCOC(=O)c1ccc(N(C)C)cc1 | 10.3% (inactive)
Nc1nc(=O)n([C@@H]2O[C@H](CO)[C@@H](O)[C@@H]2F)cc1I | 23.1% (inactive)
CCOC(=O)c1cccnc1 | -9.05% (inactive)
CCN(CC)CCOC(=O)C1(c2ccccc2)CCCC1 | -2.6% (inactive)
NS(=O)(=O)c1ccc(NC(=O)CCC(=O)O)cc1 | -13.6% (inactive)
CCCCCCCC(=O)OCC(O)CO (stereo not drawn) | -20.5% (inactive)
Cc1nc(-c2ccc(Cl)cc2)oc1COC(C)(C)C(=O)O | 10% (active)
CN(CC1(C)CCCO1)S(=O)(=O)c1ccc(Cl)c(S(N)(=O)=O)c1 (stereo not drawn) | 2.2% (inactive)
CCC(=O)Oc1ccc2c(c1)CC[C@@H]1[C@H]2CC[C@]2(C)[C@@H](OC(=O)CC)CC[C@@H]12 | 2.6% (inactive)
Nc1ccc([N+](=O)[O-])c(C(F)(F)F)c1 | 18.5% (inactive)
CN1N=C(C(N)=O)CCC1=O | 10.1% (inactive)
CC(C)(C)C(=O)OCOC(=O)C1N2C(=O)CC2S(=O)(=O)C1(C)C (stereo not drawn) | 4% (inactive)
CCCCCCCCCCCCCCCC(=O)OC(C)C | -1.5% (inactive)
CCCCN(CCN(CCCC)C(=O)N1CCOCC1)C(=O)N1CCOCC1 | 24.1% (inactive)

Compound | viability decrease (inhibition)
CCc1cccc2c(CCO)c[nH]c12 | -6.5% (inactive)
CCc1cc(S(=O)(=O)O)c2cc(C(C)C)cccc1-2 | -14.2% (inactive)
O=C(O)[C@@H]1CSCN1 | 11.6% (inactive)
CCN1CCN(C(=O)N[C@@H](C(=O)N[C@@H]2C(=O)N3[C@@H]2SC(C)(C)[C@H]3C(=O)O)c2ccccc2)C(=O)C1=O | -5.2% (inactive)
O=C(O)c1ccccc1-c1ccc(C(F)(F)F)cc1 | -11.8% (inactive)
CCCc1ncc(C(=O)O)s1 | -6.8% (inactive)
O=c1[nH]c2ccccc2c(=O)n1CCCl | 20.2% (inactive)
CCCCCCCCCCCCCCCCCC(=O)[O][Al] | -0.7% (inactive)
CCN[C@@H]1C[C@H](N)[C@@H](OC2OC(CN)=CCC2N)[C@H](O)[C@H]1O[C@H]1OC[C@](C)(O)[C@H](NC)[C@H]1O (stereo partly drawn) | 3.7% (inactive)
CCCCCCCC/C=C/C(=O)O | 45% (inactive)
CC[C@@]1(c2ccccc2)NC(=O)N(C)C1=O | -9.4% (inactive)
Nc1ncnc2c1ncn2Cc1c(F)cccc1Cl | -2% (inactive)
CC(C)(C)NCC(O)COc1ccc(NC(=O)NC2CCCCC2)cc1 (stereo not drawn) | -1.8% (inactive)
OC[C@H]1O[C@@H](n2cnc3c(=S)nc[nH]c32)[C@H](O)[C@@H]1O | 73.5% (active)
OCCCc1ccccc1 | 7.85% (inactive)
O=C(O)c1c(O)c(-c2ccccc2)nc2ccccc12 | 39% (inactive)
Cc1onc(-c2c(Cl)cccc2Cl)c1C(=O)Cl | -2.5% (inactive)
NC(=S)N=Nc1ccc(NN=C(N)N)cc1 | 72.1% (active)
CC(=O)O[C@@H]1CC2C3CCc4cc(OC(=O)c5ccccc5)ccc4C3CCC2(C)[C@H]1OC(C)=O (stereo partly drawn) | -13.5% (inactive)
